Laboratory results: the supplement of paper PMC12350171
Counter-ions that a name gives are not always drawn.

Tests used:
Settings in all cases: 20 µM
[1] = test system: Salmonella enterica typhimurium; experiment: growth AUC normalised to DMSO control (fraction of control); higher = less growth inhibition, active = hit call of the paper
Summary of the method: (§1)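 Pathogens passaged twice anaerobically were inoculated at a starting OD578 of 0.01 into pre-reduced mGAM plates with drug at 20 μM and 1% DMSO, sealed with breathable membranes. Haemophilus parainfluenzae medium was supplemented with hemin and NAD. OD578 was read hourly for 24 h, with three biological replicates. Growth-curve AUC was computed by the trapezoidal rule up to the exponential-to-stationary transition and normalised to DMSO controls on the same plate.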

Shigella flexneri = experiment: as above
Summary of the method: as §1

Vibrio cholerae = experiment: as above
Summary of the method: as §1

[2] = test system: Yersinia pseudotuberculosis; experiment: as above
Summary of the method: as §1

P. vulgatus RND KO = experiment: growth AUC normalised to DMSO control (median) (fraction of control); higher = less growth inhibition, active = hit call of the paper
Summary of the method: (§2)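 For normalised area under the curve, growth curves were truncated at entry into stationary phase, integrated by the trapezoidal rule and divided against vehicle wells on the same plate. The curves came from strains passaged twice overnight without oxygen and then grown in mGAM in 96-well plates at a starting OD578 of 0.01. Each well held an approved-drug library compound at 20 μM with 1% DMSO, and OD578 was read hourly for 24 h in an anaerobic incubator. Values are medians of three biological replicates.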

P. vulgatus WT = experiment: as above
Summary of the method: as §2

[3] = test system: S. enterica typhimurium WT; experiment: as above
Summary of the method: as §2

[4] = test system: S. enterica typhimurium tolC KO; experiment: as above
Summary of the method: as §2

Measured: growth AUC normalised to DMSO control
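For growth AUC normalised to DMSO control (median) in this document: active when median AUC fell below 0.1.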

COc1ccc(C(=O)c2ccccc2)c(O)c1 [Oxybenzone]
inactive: [1] 1.03 | Shigella flexneri 1.03 | Vibrio cholerae 1 | [2] 1 | P. vulgatus RND KO 1.05 | P. vulgatus WT 1.06 | [3] 1 | [4] 0.954

CC(=O)O[C@H]1C[C@@]2(C)[C@@H](C[C@@H](O)[C@H]3[C@@]4(C)CC[C@@H](O)[C@@H](C)[C@@H]4CC[C@@]32C)/C1=C(\CCC=C(C)C)C(=O)O [Fusidic acid sodium salt]
inactive: [1] 0.997 | Shigella flexneri 0.974 | Vibrio cholerae 0.927 | [3] 0.989
active: [2] 0.824 | P. vulgatus RND KO 0.0166 | P. vulgatus WT 0.0143 | [4] 0.0407

O=C(O)COCCN1CCN(C(c2ccccc2)c2ccc(Cl)cc2)CC1 (stereo not given) [Cetirizine dihydrochloride]
inactive: [1] 1 | Shigella flexneri 0.994 | Vibrio cholerae 0.988 | [2] 0.981 | P. vulgatus RND KO 1 | P. vulgatus WT 1.01 | [3] 1.01 | [4] 0.994

NCCc1cc[nH]n1 [Betazole hydrochloride]
inactive: [1] 0.986 | Shigella flexneri 0.97 | Vibrio cholerae 0.979 | [2] 0.968 | P. vulgatus RND KO 0.999 | P. vulgatus WT 1.02 | [3] 1 | [4] 0.999

CC(=O)[C@H]1CC[C@H]2[C@@H]3C[C@H](C)C4=CC(=O)CC[C@]4(C)[C@H]3[C@@H](O)C[C@]12C [Medrysone]
inactive: [1] 0.994 | Shigella flexneri 0.962 | Vibrio cholerae 0.974 | [2] 0.991 | P. vulgatus RND KO 0.997 | P. vulgatus WT 1.02 | [3] 1.01 | [4] 0.976

CC(C)NCC(O)COc1ccc(CCOCC2CC2)cc1 (stereo not given) [Betaxolol hydrochloride]
inactive: [1] 0.998 | Shigella flexneri 0.988 | Vibrio cholerae 1 | [2] 1 | P. vulgatus RND KO 1.01 | P. vulgatus WT 1.01 | [3] 1.01 | [4] 1

CCCN(CCC)S(=O)(=O)c1ccc(C(=O)O)cc1 [Probenecid]
inactive: [1] 1.02 | Shigella flexneri 1.03 | Vibrio cholerae 1.02 | [2] 1.02 | P. vulgatus RND KO 1 | P. vulgatus WT 1.02 | [3] 1.02 | [4] 0.895

COc1cc(Cc2cnc(N)nc2N)cc(OC)c1OC [Trimethoprim]
inactive: P. vulgatus RND KO 0.45 | P. vulgatus WT 0.259 | [3] 0.147 | [4] 0.132
active: [1] 0.197 | Shigella flexneri 0.0632 | Vibrio cholerae 0.0115 | [2] 0.157

C=CCc1ccccc1OCC(O)CNC(C)C (stereo not given) [Alprenolol hydrochloride]
inactive: [1] 1.01 | Shigella flexneri 1.06 | Vibrio cholerae 1.04 | [2] 1.01 | P. vulgatus RND KO 1.07 | P. vulgatus WT 1.08 | [3] 0.995 | [4] 0.997

COc1ccc2cc([C@H](C)C(=O)O)ccc2c1 [(S)-Naproxen]
inactive: [1] 0.992 | Shigella flexneri 1.01 | Vibrio cholerae 0.96 | [2] 0.964 | P. vulgatus RND KO 1.01 | P. vulgatus WT 1.04 | [3] 0.994 | [4] 0.998

CC1=Nc2ccc(Cl)cc2S(=O)(=O)N1 [Diazoxide]
inactive: [1] 1.01 | Shigella flexneri 1.03 | Vibrio cholerae 1.02 | [2] 0.999 | P. vulgatus RND KO 1.04 | P. vulgatus WT 1.01 | [3] 1.01 | [4] 0.989

CCCOc1cc(N)ccc1C(=O)OCCN(CC)CC [Propoxycaine hydrochloride]
inactive: [1] 1.02 | Shigella flexneri 1.04 | Vibrio cholerae 1.07 | [2] 1.02 | P. vulgatus RND KO 1.01 | P. vulgatus WT 1.05 | [3] 0.997 | [4] 0.996

CCCCOC(=O)c1ccc(O)cc1 [Butylparaben]
inactive: [1] 1.01 | Shigella flexneri 0.969 | Vibrio cholerae 0.896 | [2] 0.962 | P. vulgatus RND KO 0.974 | P. vulgatus WT 1 | [3] 0.994 | [4] 0.953

CC(C)NCC(O)COc1ccc(COCCOC(C)C)cc1 (stereo not given) [Bisoprolol hemifumarate]
inactive: [1] 1.03 | Shigella flexneri 1.03 | Vibrio cholerae 1.05 | [2] 1.02 | P. vulgatus RND KO 1.02 | P. vulgatus WT 1.08 | [3] 1.01 | [4] 1.01

Cc1c(C)c2c(c(C)c1O)CCC(C)(COc1ccc(CC3SC(=O)NC3=O)cc1)O2 (stereo not given) [Troglitazone]
inactive: [1] 0.992 | Shigella flexneri 0.97 | Vibrio cholerae 0.986 | [2] 0.974 | P. vulgatus RND KO 0.839 | P. vulgatus WT 0.892 | [3] 0.997 | [4] 0.97

CCN1CCCC1CNC(=O)c1cc(S(N)(=O)=O)ccc1OC (stereo not given) [Sulpiride]
inactive: [1] 0.99 | Shigella flexneri 1 | Vibrio cholerae 1.01 | [2] 1.02 | P. vulgatus RND KO 0.992 | P. vulgatus WT 1.01 | [3] 1 | [4] 0.999

C#CCN(C)CCCOc1ccc(Cl)cc1Cl [Clorgyline hydrochloride]
inactive: [1] 0.966 | Shigella flexneri 0.955 | [2] 0.994 | P. vulgatus RND KO 0.999 | P. vulgatus WT 1.01 | [3] 0.976 | [4] 0.93
active: Vibrio cholerae 0.862

NS(=O)(=O)c1cc2c(cc1C(F)(F)F)NCNS2(=O)=O [Hydroflumethiazide]
inactive: [1] 1.01 | Shigella flexneri 1.01 | Vibrio cholerae 0.998 | [2] 0.998 | P. vulgatus RND KO 1.02 | P. vulgatus WT 0.986 | [3] 1.01 | [4] 1.01

CCCc1nc(C)c2c(=O)nc(-c3cc(S(=O)(=O)N4CCN(CC)CC4)ccc3OCC)[nH]n12 [Vardenafil]
inactive: [1] 1.01 | Shigella flexneri 1 | Vibrio cholerae 1.01 | [2] 1.01 | P. vulgatus RND KO 1.01 | P. vulgatus WT 1.01 | [3] 0.983 | [4] 0.984

CCS(=O)(=O)CCn1c([N+](=O)[O-])cnc1C [Tinidazole]
active: P. vulgatus RND KO 0.0183 | P. vulgatus WT 0.0185
inactive: [1] 1.01 | Shigella flexneri 0.99 | Vibrio cholerae 1 | [2] 0.971 | [3] 1 | [4] 0.995

CN[C@@H]1[C@@H](O)[C@@H](O[C@@H]2[C@@H](O)[C@H](O[C@H]3OC(CN)=CC[C@H]3N)[C@@H](N)C[C@H]2N)OC[C@]1(C)O [Sisomicin sulfate]
inactive: [1] 1 | Shigella flexneri 0.986 | Vibrio cholerae 0.996 | [2] 0.982 | P. vulgatus RND KO 0.994 | P. vulgatus WT 1 | [3] 1 | [4] 1.01

NC[C@H]1O[C@H](O[C@H]2[C@H](O)[C@@H](O[C@H]3O[C@H](CO)[C@@H](O)[C@H](N)[C@H]3O)[C@H](N)C[C@@H]2N)[C@H](N)C[C@@H]1O [Tobramycin]
inactive: Vibrio cholerae 0.97 | P. vulgatus RND KO 1.03 | P. vulgatus WT 1.05 | [3] 0.969 | [4] 0.995
active: [1] 0.888 | Shigella flexneri 0.794 | [2] 0.107

CN1CCC(=C2c3ccccc3C=Cc3ccccc32)CC1 [Cyproheptadine hydrochloride]
inactive: [1] 0.998 | Shigella flexneri 1 | Vibrio cholerae 0.91 | [2] 1 | P. vulgatus RND KO 0.97 | P. vulgatus WT 0.976 | [3] 1.01 | [4] 0.969

CC(NCCC(c1ccccc1)c1ccccc1)c1ccccc1 (stereo not given) [Fendiline hydrochloride]
inactive: [1] 1.01 | Shigella flexneri 1.02 | Vibrio cholerae 0.86 | [2] 0.996 | P. vulgatus RND KO 0.978 | P. vulgatus WT 0.977 | [3] 1 | [4] 0.95

CCN(CC)C(=O)N1CCN(C)CC1 [Diethylcarbamazine citrate]
inactive: [1] 0.959 | Shigella flexneri 0.973 | Vibrio cholerae 0.983 | [2] 0.998 | P. vulgatus RND KO 0.995 | P. vulgatus WT 0.978 | [3] 0.999 | [4] 0.995

COC(=O)Nc1nc2cc(C(=O)c3ccccc3)ccc2[nH]1 [Mebendazole]
inactive: [1] 0.975 | Shigella flexneri 0.975 | Vibrio cholerae 0.951 | [2] 0.996 | P. vulgatus RND KO 0.998 | P. vulgatus WT 0.991 | [3] 0.998 | [4] 0.989

O=C(NCCNCC(O)COc1ccc(O)cc1)N1CCOCC1 (stereo not given) [Xamoterol hemifumarate]
inactive: [1] 0.969 | Shigella flexneri 0.945 | Vibrio cholerae 0.98 | [2] 0.993 | P. vulgatus RND KO 0.991 | P. vulgatus WT 0.982 | [3] 1.01 | [4] 0.99

C#CCN(C)Cc1ccccc1 [Pargyline hydrochloride]
inactive: [1] 0.964 | Shigella flexneri 1.03 | Vibrio cholerae 0.942 | [2] 0.994 | P. vulgatus RND KO 1.01 | P. vulgatus WT 1 | [3] 1 | [4] 1.01

COc1ccccc1O [Guaiacol]
inactive: [1] 0.991 | Shigella flexneri 0.976 | Vibrio cholerae 0.992 | [2] 0.999 | P. vulgatus RND KO 0.99 | P. vulgatus WT 1 | [3] 0.997 | [4] 1

CCN1C(=O)NC(c2ccccc2)C1=O (stereo not given) [Ethotoin]
inactive: [1] 0.995 | Shigella flexneri 0.99 | Vibrio cholerae 0.996 | [2] 0.992 | P. vulgatus RND KO 1 | P. vulgatus WT 0.993 | [3] 0.987 | [4] 1
